The values that follow come from PubChem BioAssay.

Each structure is given as a SMILES string. Active and inactive are the calls of the source.

Assay [1] in a line: E. coli DRC41 culture turbidity changes, primary screen, E. coli filamentation inducer project, strain DRC41, OD650, 48 h (AID 1152).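 Also: E. coli MC1000 strain DRC41 lacking acrAB efflux pump and sulA.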 To be noted: E. coli DRC41 (acrAB sulA), higher = more signal, called active from +8 up or from −8 down.
Assay [2] in a line: small-molecule binders of probe aLefty1, primary screen, biochemical, small-molecule microarray, 635/667 nm fluorescence (AID 1153).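 Also: score merges spot fluorescence with signal-to-noise ratio from the scanned slide images.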 To be noted: higher = more signal.
Assay [3] can be described thus: PSAC antagonists in infected red cells, primary screen, cell-based, P. falciparum Indochina, OD700, 1 h (AID 1154). To be noted: P. falciparum Indochina infected RBC osmotic lysis, higher = more signal, called active from +8 up or from −8 down.
The nature of assay [4]: PSAC antagonists in infected red cells, primary screen, cell-based, P. falciparum Indochina, OD700, 2 h (AID 1155).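 Also: lysis reports solute entry through the parasite surface anion channel PSAC; channel blockers reduce lysis of infected cells.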 The settings on record: P. falciparum Indochina infected erythrocytes, osmotic lysis OD700; higher = more signal, called active from +8 up or from −8 down.
Assay [5] can be described thus: osmotic lysis modulators in infected erythrocytes, primary screen, PSAC antagonist project, cell-based, P. falciparum Indochina, OD700, 3 h (AID 1156). The settings on record: higher = more signal, called active from +8 up or from −8 down.
The nature of assay [6]: PSAC antagonists in infected red cells, primary screen, cell-based, P. falciparum Indochina, OD700, 18 h (AID 1157). To be noted: P. falciparum Indochina infected erythrocytes, osmotic lysis OD700, 18 h; higher = more signal, called active from +8 up or from −8 down.
Assay [7] can be described thus: modulators of S6 phosphorylation in cells, primary screen, cell-based, A549, cytoblot, luminescence, serum-stimulated (AID 1158).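 Also: serum-stimulated A549 lung adenocarcinoma cells; signal is phosphorylated S6 detected by cytoblot immunostaining with HRP secondary.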 To be noted: A549 phospho-S6 cytoblot, 5 h, higher = more signal.
Assay [8] concerns the target NADPH oxidase 2 (Homo sapiens) (UniProt P04839). As to the kind of experiment: NOX2-dependent H2O2 signal modulators, primary screen, NOX inhibitor project, cell-based, HEK293-NOX2, PMA-stimulated, Amplex Red fluorescence (AID 1159). Also: test concentration not given here. The settings on record: 45 min, higher = more signal, called active from +8 up or from −8 down.
For assay [9], the target named is NADPH oxidase 4 (Homo sapiens) (UniProt Q9NPH5). As to the kind of experiment: NOX4-dependent H2O2 signal modulators, primary screen, NOX inhibitor project, cell-based, HEK293-NOX4, tetracycline-induced, Amplex Red fluorescence (AID 1160). The settings on record: 45 min, higher = more signal, called active from +8 up or from −8 down.
NADPH oxidase 4 (Homo sapiens), sequence (Q9NPH5 whole entry, looked up): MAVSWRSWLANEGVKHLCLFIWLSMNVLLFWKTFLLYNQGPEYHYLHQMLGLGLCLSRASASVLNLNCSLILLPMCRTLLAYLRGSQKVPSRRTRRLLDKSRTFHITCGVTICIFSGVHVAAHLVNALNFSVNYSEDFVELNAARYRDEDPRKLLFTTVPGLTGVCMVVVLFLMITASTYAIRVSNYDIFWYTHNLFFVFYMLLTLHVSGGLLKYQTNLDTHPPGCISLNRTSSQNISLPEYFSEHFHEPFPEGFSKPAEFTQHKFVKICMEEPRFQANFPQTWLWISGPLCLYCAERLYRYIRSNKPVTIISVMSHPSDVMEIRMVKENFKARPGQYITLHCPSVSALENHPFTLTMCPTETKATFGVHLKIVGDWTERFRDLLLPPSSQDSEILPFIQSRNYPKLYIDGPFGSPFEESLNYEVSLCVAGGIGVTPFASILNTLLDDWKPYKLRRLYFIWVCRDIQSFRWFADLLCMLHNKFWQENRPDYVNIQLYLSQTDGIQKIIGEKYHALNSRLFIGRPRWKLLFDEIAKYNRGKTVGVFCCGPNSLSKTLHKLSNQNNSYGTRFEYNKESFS
Assay [10] has as its target NADPH oxidase 5 (Homo sapiens) (UniProt Q96PH1). As to the kind of experiment: NOX5-dependent H2O2 signal modulators, primary screen, NOX inhibitor project, cell-based, HEK293-NOX5, Amplex Red fluorescence (AID 1161). The settings on record: HEK293-NOX5, ionomycin, 45 min, higher = more signal.

NADPH oxidase 5 (Homo sapiens), sequence (Q96PH1 whole entry, looked up): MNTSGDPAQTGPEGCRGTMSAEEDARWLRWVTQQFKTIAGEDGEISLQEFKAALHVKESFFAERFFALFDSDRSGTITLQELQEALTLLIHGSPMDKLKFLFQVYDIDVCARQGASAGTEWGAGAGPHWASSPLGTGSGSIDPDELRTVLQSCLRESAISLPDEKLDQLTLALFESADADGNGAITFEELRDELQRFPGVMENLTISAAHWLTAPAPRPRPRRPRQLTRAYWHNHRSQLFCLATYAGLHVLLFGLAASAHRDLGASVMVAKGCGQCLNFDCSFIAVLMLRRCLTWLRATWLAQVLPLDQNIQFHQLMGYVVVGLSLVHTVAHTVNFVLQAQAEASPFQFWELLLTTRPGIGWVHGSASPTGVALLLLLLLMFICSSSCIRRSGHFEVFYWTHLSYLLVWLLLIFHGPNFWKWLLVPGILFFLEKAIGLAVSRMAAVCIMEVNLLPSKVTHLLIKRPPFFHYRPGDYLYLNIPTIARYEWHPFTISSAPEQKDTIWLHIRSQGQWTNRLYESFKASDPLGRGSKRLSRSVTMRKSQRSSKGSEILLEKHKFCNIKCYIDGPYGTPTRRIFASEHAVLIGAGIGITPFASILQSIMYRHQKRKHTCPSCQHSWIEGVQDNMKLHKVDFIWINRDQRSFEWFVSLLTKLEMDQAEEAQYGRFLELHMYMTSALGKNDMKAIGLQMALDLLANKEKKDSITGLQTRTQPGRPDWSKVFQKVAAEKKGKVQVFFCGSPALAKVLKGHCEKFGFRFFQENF
NADPH oxidase 2 (Homo sapiens), sequence (P04839 whole entry, looked up): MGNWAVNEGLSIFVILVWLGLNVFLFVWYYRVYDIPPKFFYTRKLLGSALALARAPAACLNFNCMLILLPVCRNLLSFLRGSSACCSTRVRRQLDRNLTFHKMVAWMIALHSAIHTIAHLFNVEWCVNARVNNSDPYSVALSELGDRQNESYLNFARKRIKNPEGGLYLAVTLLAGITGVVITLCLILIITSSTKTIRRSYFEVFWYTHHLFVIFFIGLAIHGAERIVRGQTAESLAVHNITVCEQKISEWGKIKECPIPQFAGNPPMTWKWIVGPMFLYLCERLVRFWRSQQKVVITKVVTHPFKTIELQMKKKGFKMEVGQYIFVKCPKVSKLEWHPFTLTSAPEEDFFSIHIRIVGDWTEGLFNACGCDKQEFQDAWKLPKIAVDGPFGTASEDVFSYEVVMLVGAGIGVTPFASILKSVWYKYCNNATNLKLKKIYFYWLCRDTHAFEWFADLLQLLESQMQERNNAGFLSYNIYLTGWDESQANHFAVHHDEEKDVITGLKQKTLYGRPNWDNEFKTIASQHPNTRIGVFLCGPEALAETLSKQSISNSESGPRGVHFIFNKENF

As to `O=C(OCc1ccccc1)C1=CCC2c3[nH]c4ccccc4c3C(=O)C1N2S(=O)(=O)c1ccccc1[N+](=O)[O-]` (stereo not given), the z-score in assay [1] is -1.33 (inactive); in [3] it was 7.08 (inactive); in assay [4], 2.13 (inactive); in [5], 0.105 (inactive); in assay [6] it was 1.1 (inactive); in assay [7] it was -0.605. Further, the figures for the z-score in [8], in assay [9] and in assay [10] were 0.663 (inactive), -0.294 (inactive) and -1.97, respectively. The molecule further showed a composite z-score in assay [2] of -0.192.

On to `C=CCN1C(=O)[C@]2(O[C@H](CCn3cc([C@H](O)c4ccccc4)nn3)[C@@H]([Si](C)(C)c3ccc(OC)cc3)[C@@H]2C)c2ccccc21`, for which the z-score in assay [1] was -0.554 (inactive); in assay [3], 4.6 (inactive); in [4], 1.02 (inactive); in assay [5] it was 0.914 (inactive); in assay [6] it was 0.843 (inactive); in assay [7] it was 0.256. The z-score is 0.952 (inactive) in assay [8], 0.055 (inactive) in assay [9] and -0.251 in assay [10]. In assay [2], the composite z-score was -0.0099.

With `COc1ccc([Si](C)(C)[C@H]2[C@H](CC(=O)N3Cc4ccccc4C[C@H]3CO)O[C@@]3(C(=O)N(Cc4cccc(N5CCC5=O)c4)c4ccccc43)[C@@H]2C)cc1`, the z-score in assay [1] is -0.372 (inactive); in assay [3], 5.46 (inactive); in assay [4] it was 1.63 (inactive); in [5], 0.011 (inactive); in assay [6], 1.09 (inactive); in assay [7], -0.0301. Moreover, the z-score is -1.15 (inactive) in assay [8], -0.95 (inactive) in [9] and -1.44 in assay [10]. In [2], this molecule registered a composite z-score of -0.0536.

Regarding `COc1cc2c(cc1O)C(C1CC1)N(Cc1sc3ccccc3c1Cl)CC2` (stereo not given), the z-score in assay [1] was -1.54 (inactive); in assay [3], 13.1 (active); in assay [4], 3.41 (inactive); in assay [5] it was -0.449 (inactive); in assay [6], 1.33 (inactive); in [7] it was -0.0956. Further, the values for the z-score in [8], in assay [9] and in assay [10] were -4.57 (inactive), -2.68 (inactive) and -3.45, respectively. Besides, the composite z-score in assay [2] is -0.0162.

Regarding `Cc1ccc(S[C@]2(C(=O)NCCCN(C)C)CC(=O)N(Cc3cc(C(F)(F)F)cc(C(F)(F)F)c3)[C@@H]2c2ccc(CO)cc2)cc1`, the z-score is -0.48 (inactive) in [1]; 1.24 (inactive) in assay [3]; 0.0808 (inactive) in assay [4]; -0.0534 (inactive) in [5]; 0.327 (inactive) in [6]; 1.11 in [7]. In addition, the z-score in assay [8] is -0.373 (inactive); in assay [9], 0.414 (inactive); in [10], 0.942. The same molecule had a composite z-score in assay [2] of -0.506.

As to `CCC(CC)C(O)C1C=CC2C(=O)NC(=O)C2N1Nc1ccc(Cl)cc1Cl` (stereo not given), the z-score in [1] is -1.69 (inactive); in [3], 1.55 (inactive); in assay [4], 0.65 (inactive); in assay [5] it was 0.0089 (inactive); in assay [6], 1.24 (inactive); in assay [7], -1.5. For the same molecule, the values for the z-score in assay [8], in assay [9] and in assay [10] were -0.017 (inactive), -4.41 (inactive) and -2.93, respectively. Further, the composite z-score in assay [2] was 0.348.

In the case of `O=C1C2C=CC(C(O)CCc3ccccc3)N(Nc3ccccc3F)C2C(=O)N1c1ccccc1` (stereo not given), the z-score was -0.383 (inactive) in assay [1]; 1.87 (inactive) in [3]; 1.15 (inactive) in [4]; 0.517 (inactive) in assay [5]; 0.807 (inactive) in assay [6]; -0.638 in assay [7]. The figures for the z-score in [8], in assay [9] and in assay [10] were 0.236 (inactive), -0.452 (inactive) and -0.449, respectively. Besides, the composite z-score in assay [2] is -0.322.

On to `C=CCC(OC(C)=O)[C@@H]1[C@@H](N(Cc2ccc(-c3ccccc3)cc2)C(=O)c2ccc(-c3ccccc3)cc2)c2cc(OCCCO)ccc2N1C(=O)Cc1ccc2ccccc2c1` (stereo not given in full), for which the z-score in assay [1] is -0.706 (inactive); in assay [3], 0.05 (inactive); in assay [4], 0.129 (inactive); in assay [5] it was -0.472 (inactive); in [6] it was 0.408 (inactive); in assay [7] it was -0.309. The z-score in assay [8] is 0.795 (inactive); in assay [9], 1 (inactive); in [10], 0.532. The same molecule returned a composite z-score in [2] of 0.155.

For the molecule `COc1cc(C(O)C2C=CC3C(=O)NC(=O)C3N2Nc2ccccn2)cc(OC)c1OC` (stereo not given), the z-score in assay [1] is -1.57 (inactive); in assay [3], 0.0115 (inactive); in assay [4], 0.297 (inactive); in [5], -0.928 (inactive); in [6], 0.409 (inactive); in [7], -1.21. Further, the z-score in assay [8] is -1.42 (inactive); in [9], -3.26 (inactive); in assay [10], -2.9. The molecule further yielded a composite z-score in assay [2] of 0.19.

On to `C=CCOC(=O)[C@H]1[C@@H]2C(=O)O[C@@H](c3ccccc3)[C@@H](c3ccccc3)N2[C@@H](c2ccc(OCCOC(=O)[C@H]3C[C@H]4C(=O)N[C@@H](CCCCNC(C)=O)C(=O)N4[C@H]3c3cccc(OCCO)c3)cc2)[C@]12C(=O)Nc1ccccc12`, for which the z-score is -0.0842 (inactive) in assay [1]; 3.6 (inactive) in assay [3]; 1.52 (inactive) in assay [4]; 3.95 (inactive) in assay [5]; 1.01 (inactive) in [6]; -0.116 in assay [7]. The z-score in assay [8] was 2.19 (inactive); in assay [9], 1.93 (inactive); in [10], 0.8. The composite z-score in assay [2] turned out to be 0.179.

On to `NC(=O)[C@@H]1[C@H]2C(=O)O[C@H](c3ccccc3)[C@H](c3ccccc3)N2[C@H](c2ccc(O)cc2)[C@@]12C(=O)Nc1ccccc12`, for which the z-score is 0.428 (inactive) in assay [1]; 1.19 (inactive) in assay [3]; -0.619 (inactive) in assay [4]; -0.267 (inactive) in assay [5]; -2.21 (inactive) in assay [6]; 1.57 in assay [7]. In addition, the z-score in [8] was -1.93 (inactive); in assay [9], -1.13 (inactive); in assay [10], -0.42. The molecule also showed a composite z-score in [2] of 0.157.

With `COCCOC(=O)N1C(=O)[C@@]2(c3cc(C#CCC(C(=O)OC)C(=O)OC)ccc31)[C@H](c1ccccc1OCCO)N1[C@H](c3ccccc3)[C@H](c3ccccc3)OC(=O)[C@H]1[C@@H]2C(=O)NC[C@H](O)c1ccccc1`, the z-score in [1] is -0.165 (inactive); in assay [3] it was 1.95 (inactive); in [4], 1.35 (inactive); in [5], -0.0048 (inactive); in assay [6], 0.781 (inactive); in [7], 0.213. Further, the z-score in assay [8] was 1.57 (inactive); in assay [9], 1.07 (inactive); in assay [10], 1.41. The same molecule had a composite z-score in assay [2] of 0.557.
